Assay outcomes from PubChem BioAssay.
IL1B secr inh: blocks inflammasome-driven IL-1 beta release. THP-1 LPS/ATP IL-1B secretion, AlphaLISA, 16 h; active compounds read low. activity change, % at 57.5 µM. actives 4.7% (n = 360,000); in the data active = activity change below about -50%; inconclusive = mostly about -30% to -49%
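Secreted IL-1B measured by AlphaLISA bead assay after 16 h compound exposure of THP-1 cells; compounds (final up to 57.5 uM) added 1 h before LPS (250 ng/mL) and ATP (1.25 mM) stimulation; lower signal means less secretion.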
HepG2 tox: kills HepG2 cells in TGF-b inhibitor counter-screen | Potency, µM (series often up to 46.1 µM), actives largely listed as cytotoxic | actives 0.76% (n = 410,000) | HepG2 CAGA-GFP viability, ATP luminescence, 18 h | AID 588856
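HepG2 CAGA-GFP cells (1000/well, DMEM with 1% FBS) received compound, then TGF-beta at 500 pg/mL final, and were incubated 18 hours at 37 degrees C. Viability was read by CellTiter-Glo luminescence. Media-only wells were set as complete cell-killing and DMSO as no toxicity.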
ATXN2 expr inh: ATXN2 expression inhibition; HEK-293 ATXN2-luciferase reporter, luminescence, 24 h; Potency, µM (highest dose often 57 µM), most hits filed as inhibitors; actives 0.72% (n = 360,000); AID 1745845; also: nearly all actives have a fitted effect of over 55% in size
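ATXN2-luciferase reporter cells (luciferase flanked by upstream and downstream ATXN2 gene portions) were treated 24 h at 37 °C with compounds at up to 57 uM. SteadyGlo luminescence gave expression; GF-AFC fluorescence gave viability.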
TGFb inhibitor: inhibitors of TGF-b signaling; HepG2 CAGA-GFP TGF-b/SMAD3 reporter, GFP fluorescence, 18 h; TGF-beta stimulated, 500 pg/mL final; Potency, µM (top dose mostly 46.1 µM), most hits filed as inhibitors; actives 1.2% (n = 410,000); AID 588855; also: nearly all actives have a fitted effect of over 65% in size
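Read-out: total well GFP (ex488/em500-530) summed from mean per-cell fluorescence. Cells: HEPG2 CAGA-GFP, 1% FBS DMEM, 18 h at 37 degrees C with 500 pg/mL final TGF-beta. Unstimulated wells served as the full-inhibition control; stimulated DMSO wells = 0%.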
S2 tox: reduces viability in counter-screen for ATXN expression inhibitors; Potency, µM (top dose mostly 56.7 µM), hits mostly cytotoxic; S2 cells (HEK-293 line with an ATXN2-luciferase reporter) viability, CellTiter-Fluor protease fluorescence, 24 h; actives 0.49% (n = 400,000); AID 651635; also: nearly all actives have a fitted effect of over 40% in size
Each line names hits and unclear results; the compound was inactive in the other large screens. Hits are enriched below; roughly 5.7% of the tested compounds scored in any of these assays. Unless noted, calls follow the shape of the dose curve; as a rule, active = well fitted curve in the direction sought with a large enough effect; inconclusive = small, poorly fitted or top-dose-only effect, or another doubt; inactive = no such curve, though single readings can be large; an effect the other way counts as inactive or inconclusive.

CC(C)=C1C2CCC1C1C(=O)N(NC(=O)COc3ccc(Cl)c(C)c3)C(=O)C21 (stereo unspecified)	IL1B secr inh -68
CCc1nc2ccc(C(=O)NCc3ccccc3OC)cn2c1N(C)Cc1ccc(OC)cc1	IL1B secr inh -51.6, ATXN2 expr inh inconclusive, TGFb inhibitor inconclusive (no result: S2 tox)
CC(C)OCCCNC(=O)C(=O)Nc1ccc2nc3n(c(=O)c2c1)CCCCC3	S2 tox inconclusive (no result: IL1B secr inh)
Cc1cccn2cc(-c3cccc(NC(=O)c4cccs4)c3)nc12	IL1B secr inh -83
CO/N=C(\C(=O)N[C@@H]1C(=O)N2C(C(=O)O)=C(CSc3nc(=O)c(O)nn3C)CS[C@H]12)c1csc(N)n1	none (no result: IL1B secr inh, HepG2 tox, TGFb inhibitor)
CC(=O)Nc1ccc(Nc2nc(-c3sc(C)nc3C)cs2)cc1	IL1B secr inh -50, ATXN2 expr inh inconclusive
Cc1cc(C)c2nc(N(CCCN(C)C)C(=O)C3=COCCO3)sc2c1	IL1B secr inh inconclusive
CCOC(=O)COc1cc(N)c(Cl)cc1Cl	IL1B secr inh -53, TGFb inhibitor inconclusive
CSCCC(NC(=O)c1ccc([N+](=O)[O-])cc1Cl)C(=O)OCC(=O)NCC(F)(F)F (stereo unspecified)	none
O=C(COC(=O)c1ccccc1C(=O)c1ccc(Cl)cc1)NCc1ccccc1	IL1B secr inh -69.1, TGFb inhibitor inconclusive (no result: ATXN2 expr inh)
CN1CCN(/N=C/c2ccc(-c3ccccc3)cc2)CC1	IL1B secr inh -55
COc1ccc(C(C(=O)Nc2ccc(C(C)C)cc2)N(C)C(=O)Cc2cccs2)cc1 (stereo unspecified)	none (no result: IL1B secr inh)
COC(=O)N/N=C/c1cn(Cc2ccccc2Cl)c2ccccc12	none
CCc1ccc(-n2nc3cc(C)c(NC(=O)c4cc(OC)cc(OC)c4)cc3n2)cc1	none (no result: IL1B secr inh)
CN(C)c1ccc(/C=C2/CCCc3c2nc2ccccc2c3C(=O)O)cc1	none (no result: IL1B secr inh, ATXN2 expr inh, S2 tox)
CCOC(=O)N1CCc2c(sc(NCc3cccc(F)c3)c2C(=O)Nc2ccc(OC)cc2OC)C1	TGFb inhibitor inconclusive (no result: IL1B secr inh, ATXN2 expr inh, S2 tox)
O=C(CSc1nc(=O)[nH]c2c1CCC2)NCc1ccc(F)cc1	none (no result: IL1B secr inh, ATXN2 expr inh, S2 tox)
NC(=O)CCCn1c(C(=O)c2cc(Cl)c(N)c(Cl)c2)c2ccc([N+](=O)[O-])cc2[n+]1[O-]	ATXN2 expr inh inconclusive, TGFb inhibitor 7.9µM, S2 tox 28µM
CCCCCCNc1ccc(/C=C/c2ccnc3ccccc23)cc1	TGFb inhibitor inconclusive (no result: IL1B secr inh, ATXN2 expr inh, S2 tox)
Cc1ccccc1OCC(=O)NCC(=O)OCc1cccc2ccccc12	none (no result: IL1B secr inh, ATXN2 expr inh, S2 tox)
OC(COC(c1ccc(Cl)cc1)c1ccc(Cl)cc1)CN1CCN(c2ccccn2)CC1 (stereo unspecified)	IL1B secr inh -84, HepG2 tox 14µM, ATXN2 expr inh inconclusive, TGFb inhibitor inconclusive
CCOC(=O)COc1cc(-n2c(=S)[nH]c3ccccc3c2=O)c(Cl)cc1Cl	none
Cc1cc(NC(=O)CCC(=O)N(CCC(C)C)C(C(=O)NCC2CCCO2)c2ccccc2C)no1 (stereo unspecified)	IL1B secr inh -57.5, TGFb inhibitor inconclusive
Cc1ccc(NC(=O)CNC(=O)CC23CC4CC(CC(C4)C2)C3)c(O)c1	IL1B secr inh -52.3
O=C(O)c1cccc(-c2nnn(Cc3ccccc3)n2)c1	none
COc1cccc(C(C)(O)c2nc(-c3cc4ccccc4o3)cs2)c1 (stereo unspecified)	TGFb inhibitor 8.91µM
COc1ccc(C(NC(=O)c2c(F)c(F)c(F)c(F)c2F)c2ccccc2)cc1 (stereo unspecified)	IL1B secr inh -121, ATXN2 expr inh inconclusive, S2 tox inconclusive
Cc1ccc(CCc2nnc(SCC(=O)Nc3ccccc3Cl)n2-c2ccccc2)o1	IL1B secr inh -63.6
CCNC(=O)c1cc(NC(=O)COC)cc2nc(-c3ccncc3)n(C)c12	none (no result: IL1B secr inh, HepG2 tox, ATXN2 expr inh, TGFb inhibitor)
CCOC(=O)/C(C#N)=C1\Nc2ccccc2N=C1N(CC(C)C)CC(C)C	IL1B secr inh -58.8
CCn1c(=O)[nH]c(=O)c2c(N)c(C(=O)c3cc(F)ccc3F)sc21	TGFb inhibitor 11µM
COc1ccc(C(=O)N2CCN(c3nc4c(C)c(Cl)ccc4s3)CC2)c(OC)c1	HepG2 tox 11µM, TGFb inhibitor inconclusive (no result: IL1B secr inh)
CC(=O)OCC(=O)N1N=C(c2ccc3ccccc3c2)CC1c1ccccc1 (stereo unspecified)	none
CCCc1ccc2oc(C(=O)N(Cc3ccncc3)CC3CCCO3)c(C)c2c1 (stereo unspecified)	IL1B secr inh -85, TGFb inhibitor inconclusive
COc1ccc(Cl)cc1C(=O)NCCN(C)C	none
CCOC(=O)c1ccc(N2C(=O)c3n[nH]c(-c4ccco4)c3C2c2cccc(F)c2)cc1 (stereo unspecified)	HepG2 tox 15.8µM, ATXN2 expr inh inconclusive, TGFb inhibitor inconclusive, S2 tox inconclusive (no result: IL1B secr inh)
CC(C)[C@H](CN1CCC[C@H]1CN1C(N)=NC[C@@H]1Cc1ccccc1)N1C[C@@H](Cc2ccccc2)N(CCc2ccc(Cl)c(Cl)c2)C1=N	IL1B secr inh inconclusive
COCCNC(=O)c1onc(CSc2cccc(OC)c2)c1C(=O)NCCOC	HepG2 tox 1µM
COc1ccc2c(c1)OC(C)CN(CC(=O)NCc1cn[nH]c1-c1ccc(F)cc1)C2 (stereo unspecified)	none (no result: IL1B secr inh, HepG2 tox, ATXN2 expr inh, TGFb inhibitor)
O=C(CCN1C(=O)/C(=C/c2ccccc2F)SC1=S)NCCCN1CCOCC1	IL1B secr inh -97, S2 tox inconclusive
Cc1cccc(C(=O)Nc2nnc(S(=O)(=O)N3c4ccccc4CC3C)s2)c1 (stereo unspecified)	TGFb inhibitor inconclusive (no result: IL1B secr inh)
COc1cc(C=C(C(C)=O)C(C)=O)ccc1O	IL1B secr inh -67
